Bioassay records (PubChem)
JMJD2E inh: inhibitors of human JMJD2E histone demethylase; JMJD2E catalytic domain, FDH-coupled NADH fluorescence (FDH is formaldehyde dehydrogenase); 230,000 tested, 1.6% active; AID 2147; Potency, µM (highest dose often 57.1 µM), for inactives: at the top dose activity change, negative = inhibition, actives largely listed as inhibitors; B2RXH2; active = well fitted inhibition curve with a large enough effect, not every such curve was filed as active; inconclusive = small, poorly fitted or top-dose-only effect, or another doubt; inactive = no such curve, though single readings can be large or run the other way;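 also: potency is read from the fitted curve at half-maximal effect; 0% = wells with enzyme and -100% = buffer wells without enzyme; nearly all actives have a fitted effect of over 50% in size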
Target sequence (B2RXH2 1-337 limits assumed): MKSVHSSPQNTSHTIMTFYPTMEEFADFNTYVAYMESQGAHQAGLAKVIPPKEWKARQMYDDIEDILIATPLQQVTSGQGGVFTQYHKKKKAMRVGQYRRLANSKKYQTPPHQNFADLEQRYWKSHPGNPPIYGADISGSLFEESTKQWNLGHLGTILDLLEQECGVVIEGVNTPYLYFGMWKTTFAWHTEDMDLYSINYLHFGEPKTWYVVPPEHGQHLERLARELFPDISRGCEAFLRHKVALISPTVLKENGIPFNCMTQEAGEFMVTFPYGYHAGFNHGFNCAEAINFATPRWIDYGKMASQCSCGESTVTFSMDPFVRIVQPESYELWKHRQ
FBPA coupling cs: inhibits coupling enzyme system, counter-screen for aldolase hits; coupling enzyme system counterscreen, AmpLite Red fluorescence; activity change, negative = inhibition, % at 58.2 µM, hits read low; 290,000 tested, 0.67% active; AID 2472; in the data active = activity change below about -30%
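Activity here indicates interference with the coupling reaction, not aldolase inhibition. Compounds at 57.5 uM final met coupling enzymes for 10 min at RT; substrate and AmpLite Red detection followed, with a 525/598 nm fluorescence read after 20 min.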
RGS12 GoLoco inh: RGS12 GoLoco-Gai1 interaction inhibition | P63096 | Gai1:RGS12 GoLoco peptide FP, rhodamine, 10 min | 230,000 tested, 0.44% active | AID 880 | Potency, µM (series often up to 61.6 µM), for inactives: top-dose activity, negative = inhibition, usual class: inhibitors; active = well fitted inhibition curve with a large enough effect, not every such curve was filed as active; inactive = no such curve, though single readings can be large or run the other way; also: potency is read from the fitted curve at half-maximal effect; nearly all actives have a fitted effect of over 30% in size
Sfp PPTase inh: inhibitors of Bacillus subtilis Sfp phosphopantetheinyl transferase | 310,000 tested, 3.5% active | Potency, µM, without a hit: largest response in the series, negative = inhibition, actives largely listed as inhibitors | Biochemical Sfp PPTase activity, qHTS | Q9F4F7;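 also: the enzyme is Sfp with the accession as filed and its product quenches rhodamine fluorescence; potency is read from the fitted curve at half-maximal effect; 0% = enzyme reaction without inhibitor and -100% = no enzyme wells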
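Fluorescence-quenching assay: 15 nM Sfp-PPTase preincubated 15 min at room temperature with compound, then 5 uM rhodamine-CoA and 12.5 uM BHQ-2-labelled YbbR peptide added. Fluorescence (ex 525/em 598 nm) read at start and after 30 min; difference gives rate.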
ALDH1A1 block: blocks purified human ALDH1A1 activity | Potency, µM (series often up to 75.3 µM), for the others: at the top dose activity, negative = inhibition, usual class: inhibitors | 220,000 tested, 7.3% active | Purified ALDH1A1, NADH fluorescence, propionaldehyde substrate | P00352; active = well fitted inhibition curve with a large enough effect, not every such curve was filed as active; inconclusive = small, poorly fitted or top-dose-only effect, or another doubt; inactive = no such curve, though single readings can be large or run the other way;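 also: potency is read from the fitted curve at half-maximal effect; plate controls were no enzyme wells and a reference inhibitor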
NPSR antagonist: antagonists of human neuropeptide S receptor cAMP signaling. Q6W5P4. 220,000 tested, 1% active. Potency, µM (highest dose often 38.3 µM), for the others: at the highest dose activity change, negative = inhibition, usual class: inhibitors. AID 1461. CHO-NPSR cells, cAMP TR-FRET, antagonist mode; also: potency is read from the fitted curve at half-maximal effect; nearly all actives have a fitted effect of over 50% in size
Target sequence (Q6W5P4 whole entry, looked up): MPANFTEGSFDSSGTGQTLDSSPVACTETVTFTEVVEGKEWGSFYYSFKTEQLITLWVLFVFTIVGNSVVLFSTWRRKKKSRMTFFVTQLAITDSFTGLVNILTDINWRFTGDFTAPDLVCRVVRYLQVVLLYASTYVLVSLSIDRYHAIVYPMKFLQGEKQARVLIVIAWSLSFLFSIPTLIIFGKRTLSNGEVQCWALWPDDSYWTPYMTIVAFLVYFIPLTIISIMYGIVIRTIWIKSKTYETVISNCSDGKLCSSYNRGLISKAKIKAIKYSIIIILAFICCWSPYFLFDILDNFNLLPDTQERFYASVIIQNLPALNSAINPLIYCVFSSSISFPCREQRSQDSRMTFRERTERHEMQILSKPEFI
Starred values were filed as active, the others as inactive; ? = inconclusive; nt = not tested or not shown; [ ] = another dose, or the depositor's remark. Hits are enriched below; roughly 8.5% of the tested compounds scored in any of these assays. Unless noted, calls follow the shape of the dose curve; as a rule, active = well fitted curve in the direction sought with a large enough effect; inconclusive = small, poorly fitted or top-dose-only effect, or another doubt; inactive = no such curve, though single readings can be large; an effect the other way counts as inactive or inconclusive. Unless noted, % is scaled to controls: 0 for no effect and ±100 for the full control effect.

SMILES | JMJD2E inh | FBPA coupling cs | RGS12 GoLoco inh | Sfp PPTase inh | ALDH1A1 block | NPSR antagonist
COc1cc(OC)cc(C(=O)NCC(=O)OCC(=O)Nc2ncc(Cl)cc2Cl)c1 | -8% | -1 | 24% | 7% | 25µM* | 10%
O=C(CCN1C(=O)C2CCCCC2C1=O)Nc1ccc(F)c(F)c1F (stereo unspecified) | 0% | 0 | 3% | 14% | 10µM* | 18%
CC(/C=N/NC(=O)c1ccccc1F)=C\c1ccccc1 | nt | -1 | nt | 13% | nt | nt
COc1ccc(NS(=O)(=O)c2ccc(N3CCCC3)c(NC(=S)Nc3cccc(C)c3C)c2)cc1 | -4% | 2 | -1% | 13µM* | 8.9µM* | 5%
Cc1nc(CS(=O)(=O)c2ccccn2)sc1C(=O)NNC(=O)c1ccc(Cl)cc1 | 0% | 10 | 5% | 11% | nt | 12%
Cc1ccc(NC(=O)Cn2cnc([N+](=O)[O-])c2)cc1C | nt | -1 | nt | 18% | nt | nt
O=C(Nc1ccc(Br)cc1)c1cc([N+](=O)[O-])cc([N+](=O)[O-])c1 | nt | 1 | nt | -14% | nt | nt
CCN(CC)c1ccc(C=Nc2ccc(C)cc2)c(O)c1 | -5% | -16 | 15% | -17% | ? | -14%[46.1 µM]
Cc1cc(NC(=O)CN2CCN(c3ccc(O)cc3)CC2)no1 | ? | nt | -33% | 79µM* | ? | -13%[46.1 µM]
CO/N=C\c1cc(C(=O)c2ccc(Cl)cc2Cl)cn1C | ? | -2 | 0% | -8% | ? | -25%
O=C(CCSc1ccccc1)NCCSCc1ccco1 | -2% | -3 | nt | 50µM* | 11µM* | -13%[46.1 µM]
CCOC(=O)N1CCC(n2c(SCC(=O)N3CCC(C)CC3)nc3ccccc3c2=O)CC1 | -2% | 5 | 8% | 79µM* | ? | -26%[46.1 µM]
CC(C)(C)NC(=O)C(Cc1ccccc1)N1C(=O)c2ccccc2C1=O (stereo unspecified) | nt | 2 | nt | 13% | nt | nt
COC(=O)c1ccc(Sc2ccccc2NS(=O)(=O)c2ccc(C)cc2)nc1 | 4% | 0 | 4% | 8% | 28µM* | -25%[46.1 µM]
c1ccc(-n2nnnc2OCCOc2nnnn2-c2ccccc2)cc1 | -7% | 1 | 9% | 22% | 2.5µM* | ?
COc1cccc(C(c2c(N)[nH]c(=S)[nH]c2=O)c2c(N)[nH]c(=S)[nH]c2=O)c1 | -7% | -4 | -11% | 79µM* | nt | 0%
O=C(Nc1oc2ccc(Cl)cc2c(=O)c1-c1ccc(F)cc1)c1ccco1 | nt | nt | nt | 14% | nt | nt
Cc1cc(OCc2cc3c(cc2Cl)OCO3)c2c(C)cc(=O)oc2c1 | 2% | 1 | nt | -5% | 0.18µM* | -4%[46.1 µM]
O=C1CCN(Cc2ccc(Br)cc2)CCN1[C@H](CO)Cc1ccccc1 | nt | 0 | nt | 15% | nt | nt
CN1C(=O)/C(=C/c2cccc([N+](=O)[O-])c2)C(=O)N1c1ccccc1 | nt | 0 | nt | 50µM* | nt | nt
Cc1cnc(CNc2ncncc2-c2ccccc2C(F)(F)F)cn1 | ? | 4 | -26% | 71µM* | ? | nt
Cc1c(Cl)cccc1NS(=O)(=O)c1ccc2c(c1)C1C=CCC1C(c1ccc(C(=O)O)cc1)N2 (stereo unspecified) | -27% | 0 | 68% | ? | 13µM* | 12%
CCOC(=O)c1sc(NS(=O)(=O)c2ccccc2)nc1C | -7% | 5 | -7% | 14% | -14% | -14%[46.1 µM]
Cc1ccc2cc(C3C(C#N)=C(N)Oc4c3ccc3cccnc43)c(=O)[nH]c2c1 (stereo unspecified) | ? | -39* | 10% | 10µM* | ? | 0%[46.1 µM]
CC(=O)Nc1ccc(N2CCCCC2)c(C(=O)Nc2cccc(C)c2)c1 | -3% | nt | -16% | -6% | 11µM* | -26%[46.1 µM]
SMILES | JMJD2E inh | FBPA coupling cs | RGS12 GoLoco inh | Sfp PPTase inh | ALDH1A1 block | NPSR antagonist
COc1ccc(OC)c(CNc2ncc(-c3ccc(F)cc3)n2C)c1 | nt | -5 | nt | -26% | nt | nt
CCOC(=O)C1=C(C)NC(=S)NC1C (stereo unspecified) | 5% | -2 | -1% | 2% | 0% | 12%
CC1(C)CC(N(Cc2cccs2)C(=O)c2ccco2)CCO1 (stereo unspecified) | 0% | 6 | -15% | -11% | 10µM* | 1%[46.1 µM]
COc1cccc(C(=O)CSc2nnnn2C2CCCCC2)c1 | 3% | 4 | -4% | -25% | 2.8µM* | -19%[46.1 µM]
O=C(O)CCCC(=O)N1CCN(c2nc(-c3ccccc3Cl)c3cc(Br)ccc3n2)CC1 | nt | 5 | nt | 0% | nt | nt
CSCCC1(C(=O)O)NC(c2ccccc2O)C2C(=O)N(C(C)C)C(=O)C21 (stereo unspecified) | -11% | 1 | 6% | 79µM* | -4% | 1%[46.1 µM]
O=C(CCN1C(=O)[C@@H]2Cc3ccccc3CN2C1=O)N[C@H](Cc1ccccc1)C(=O)O | nt | -1 | nt | 6% | nt | nt
O=c1c2c3nc4ccccc4nc3n(/N=C/c3ccco3)c2ncn1CCC1=CCCCC1 | ? | 0 | 16% | ? | 25µM* | ?
CCc1ccccc1NC(=S)Nn1cnnc1 | nt | nt | nt | 35µM* | nt | nt
Nc1ccccc1SC1CC(=O)N(Cc2ccccc2)C1=O (stereo unspecified) | -6% | -1 | 5% | -10% | ? | 11%
COc1ccccc1OCC(=O)O | 7% | 3 | 13% | 23% | -3% | 4%[46.1 µM]
CCOc1cccc(=O)c2c(C)oc(C)c12 | ? | 5 | 5% | -6% | -14% | -8%[46.1 µM]
O=C(CN(c1ccc(Cl)c(C(F)(F)F)c1)S(=O)(=O)c1ccccc1)N/N=C/c1cccc2c1OCCO2 | ? | -10 | 6% | 16% | ? | ?
COc1ccc(NC(=O)/C=C/c2ccc(Br)o2)cn1 | ? | -23 | 3% | 25µM* | 22µM* | -3%
O=C(NCc1ccccc1)c1ccc(Br)o1 | 3% | -1 | -5% | -5% | 0% | -12%
CCOC(=O)CN/C=C(\C#N)c1ccccc1 | 21% | 3 | -3% | 0% | -7% | 6%
COc1ccc2c(c1)CCc1c(C(=O)N3CCOCC3)noc1-2 | -5% | 1 | -8% | 7% | -9% | -7%[46.1 µM]
COc1ccccc1N1CCN(Cc2cc3c(cc2[N+](=O)[O-])OCO3)CC1 | nt | 0 | nt | 8% | nt | nt
